{"source": "PubChem BioAssay AID588651", "about": "(The Scripps Research Institute Molecular Screening Center, 2011)", "note": "Calls of active or inactive are those of the source. Cut-off read from the data, not from the text of the source: active = inhibition above about 65%; inactive = the rest.", "data": [{"system": "Antitargets", "assay": "Fam108b inhibitors and proteome off-target selectivity – biochemical, gel-based ABPP, recombinant soluble Fam108b, HTS hits, complex proteome, late-stage follow-up (AID 588651);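 note: Fam108b spiked into mouse brain membrane proteome; tested at 20 µM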", "details": "FP-rhodamine labeling in proteome", "values": [{"smiles": "Fc1ccc2nc(Nc3nc4cc5c(cc4s3)OCO5)sc2c1", "outcome": "inactive"}, {"smiles": "CCOc1cc(/C=C2\\C(=O)N(c3nc(-c4ccc(Br)cc4)cs3)N=C2c2ccccc2)ccc1O", "outcome": "active"}, {"smiles": "O=c1ccc2cc3c([nH]c4ccc(Br)cc43)oc-2c1O", "outcome": "inactive"}]}]}
